Measured values published in ChEMBL document CHEMBL3433997, “St. Jude Leishmania screening dataset” (2016).

What follows are compounds tested against Solute carrier family 2, facilitated glucose transporter member 1 (Homo sapiens) (UniProt P11166) (assay: ST_JUDE_LEISH: Cytotoxicity at 2uM final concentration against transgenic Leishmania Mexicana promastigotes LmGLUT1 that are glucose transport deficient and complemented with the human glucose transporter GLUT1. Activity is measured by DNA content using SYBR green in vitro).
Solute carrier family 2, facilitated glucose transporter member 1 (Homo sapiens), sequence (P11166 whole entry): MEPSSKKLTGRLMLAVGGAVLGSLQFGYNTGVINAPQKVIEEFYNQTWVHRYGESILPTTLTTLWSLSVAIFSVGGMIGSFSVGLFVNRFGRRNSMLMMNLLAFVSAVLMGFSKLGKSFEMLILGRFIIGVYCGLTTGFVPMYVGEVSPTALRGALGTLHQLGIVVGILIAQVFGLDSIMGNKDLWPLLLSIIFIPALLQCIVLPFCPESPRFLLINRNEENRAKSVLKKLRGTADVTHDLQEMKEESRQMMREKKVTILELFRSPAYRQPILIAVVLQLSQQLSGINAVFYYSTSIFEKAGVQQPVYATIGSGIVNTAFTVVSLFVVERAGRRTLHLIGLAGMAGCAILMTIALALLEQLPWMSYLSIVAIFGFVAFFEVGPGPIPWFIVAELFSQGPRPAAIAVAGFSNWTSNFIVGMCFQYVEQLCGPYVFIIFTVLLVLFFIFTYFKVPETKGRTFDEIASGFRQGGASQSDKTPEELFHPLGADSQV
Assay type: functional
Compound CC(C)NCc1cccc(-c2ccc(NS(=O)(=O)c3cccc4cccnc34)cc2)c1 has an inhibition of 13.8%. Work on Cc1cc(NC(=O)Nc2ccc3sccc3c2)c2ccccc2n1 yielded an inhibition of 2.24%. In the case of CCCCCCc1c(C)nc2cc(OC)ccc2c1O, the inhibition is reported as 3.2%. O=C(NC1CCC(N2CCN(c3cccc(C(F)(F)F)c3)CC2)CC1)c1cc2ccccc2[nH]1 (stereo not given) showed an inhibition of 8.24%. In the case of CCNc1cc(C(=O)N[C@@H](Cc2ccccc2)[C@H](O)CNC2CCC(C)(C)CC2)cc(N2CCCCS2(=O)=O)c1, the inhibition is reported as 3.16%. Work on O=C(NCc1ccccc1)C1Cc2c([nH]c3ccc(Br)cc23)C2(CCN(Cc3ccccc3)CC2)N1 (stereo not given) yielded an inhibition of 2.61%. With CCOc1ccc2nc(NC(=O)c3csnn3)sc2c1 the inhibition was 4.69%. COc1c(C2CCN(CCN3CCC(NC(=O)c4ccc(-c5ccc(C(F)(F)F)cc5)cc4)CC3)CC2)ccc2c1CCCC2 showed an inhibition of 0.78%. N#CC(NC(=O)C=Cc1ccccc1)c1ccccc1 (stereo not given) was tested, and the inhibition was -1%. N#Cc1ccc(N(CCOc2ccc(Cl)cc2)Cc2ccccc2C(F)(F)F)cc1C(F)(F)F gave an inhibition of -1.04%. With Nc1nc(N)c2c(ccc3c2ccn3CCCC(F)(F)F)n1 the inhibition was 14.2%. COc1cc2c(cc1OC)C(C(=O)Nc1cc(OC)c(OC)c(OC)c1)C(c1ccc(SC)cc1)N(C)C2=O (stereo not given) gave an inhibition of 1.51%. For CCn1c(Sc2ccc([N+](=O)[O-])c(C#N)c2)nnc1-c1ccc(Cl)cc1, the inhibition was 9.05%. c1cc(CN2CCC(CCN3CCCCC3)CC2)cc(-c2cccc(-c3nc4ccccc4[nH]3)c2)c1 gave an inhibition of 2.17%. In the case of O=C(NNC(=O)c1ccc(CCN2CCC(c3nc(COCC(F)(F)F)c(-c4ccc(F)cc4)o3)CC2)cc1)Nc1ccc(Oc2ccccc2)cc1, the inhibition is reported as -0.99%. For CN(C)CCCNC(=O)c1ccccc1Sc1ccccc1C#N, the inhibition was 0.79%. Cc1cc(C)c2ncc(C(=O)O)c(O)c2c1 gave an inhibition of 2.75%. COc1ccc2nccc([C@@H](O)CN3CCC(NC(=O)/C=C/c4ccc5ccccc5n4)CC3)c2c1 showed an inhibition of 15.2%. Work on COc1cccc(C(=O)Nc2ccc(Oc3ccc(Cl)cc3)cc2)c1 yielded an inhibition of -1.17%. For Cc1cccc2nc(-c3ccc(-c4cccc(CNCc5ccccc5)c4)cc3)[nH]c12, the inhibition was 16.8%. Cc1cc(CNCCCCCCNCc2cccc([N+](=O)[O-])c2)ccc1O showed an inhibition of 10.5%. With CCCCCCCCc1c(C)nc(C)c(Br)c1O the inhibition was 0.75%. For CC(=O)Nc1ccc(COc2ccc(Nc3ccnc4cc(-c5ccccn5)ccc34)cc2)cc1, the inhibition was 3.41%. Work on Fc1ccc2[nH]c(-c3ccc(-c4ccc(CN5CCC(CCN6CCCCC6)CC5)cc4)cc3)nc2c1 yielded an inhibition of 7.35%. With CCOc1ccc(-c2nonc2NC(=O)c2ccco2)cc1OCC the inhibition was 1.01%. Cc1cccc2nc(-c3cccc(-c4cccc(NC(=O)c5ccc(C(N)=O)cc5)c4)c3)[nH]c12 was tested, and the inhibition was 0.33%. Cc1cccc2nc(-c3cccc(-c4ccc(NC(=O)CCc5c[nH]cn5)cc4)c3)[nH]c12 gave an inhibition of 7.76%. Compound O=C(NC1CC1c1ccccc1)N(CCCn1ccnc1)Cc1csc(-c2ccc(CNCc3ccccc3)cc2)n1 (stereo not given) has an inhibition of 1.52%. COc1ccc(NS(=O)(=O)c2ccc(C(=O)Nc3ccc(C(F)(F)F)cc3)cc2)cc1N1CCN(CC2CC2)CC1 was tested, and the inhibition was 0.55%. N#Cc1cccc(NC(=O)Nc2cccc(OC3CCN(Cc4ccccc4)CC3)c2)c1 gave an inhibition of 0.82%. Work on Cc1ccc(/C=C2/SC(=Nc3ccccc3)NC2=O)c(C)c1 yielded an inhibition of 13.2%. O=C(Nc1ccc(-c2ccccc2)s1)N[C@H]1CCN(Cc2ccc(OCCCN3CCCCC3)cc2)C1 gave an inhibition of 0.93%. In the case of FC(F)(F)c1cnc(Sc2nnc(-c3ccncc3)o2)c(Cl)c1, the inhibition is reported as -0.19%. COc1ccc(-c2c3c(=O)n(C)c(=O)n(C)c3c3nnc4ccccc4n23)cc1 was tested, and the inhibition was 0.81%. In the case of CC(=O)Nc1nc(C(=O)Nc2cccc(-c3cccc(-c4nc5cc(F)ccc5[nH]4)c3)c2)cs1, the inhibition is reported as 2.3%. Work on CCCNC[C@@H](O)[C@H](Cc1ccccc1)NC(=O)c1cc(NCC)cc(N2CCCC2=O)c1 yielded an inhibition of 1.25%. For CC(C)(C)c1ccc(CNC(=O)c2ccc(-c3nc4ccc(Cl)cc4[nH]3)cc2)cc1, the inhibition was 1.67%. Work on COc1ccc2nccc([C@@H](O)CN3CCC(NCc4cc5ccccc5o4)CC3)c2c1 yielded an inhibition of 10.1%. With COc1ccc(-c2cccc(NC(=O)c3cccc(Cl)c3)c2)cc1CNC(C)C the inhibition was 1.6%. Work on CCCn1cc2c(ccc3nc(N)nc(N)c32)n1 yielded an inhibition of 0.63%.

These compounds were tested against Hexose transporter 1 (Plasmodium falciparum) (UniProt O97467) (assay: ST_JUDE_LEISH: Cytotoxicity at 2uM final concentration against transgenic Leishmania Mexicana promastigotes LmPfHT that are glucose transport deficient and complemented with the Plasmodium falciparum hexose transporter. Activity is measured by DNA content using SYBR green in vitro).
Assay type: functional
CC(C)NCc1cccc(-c2ccc(NS(=O)(=O)c3cccc4cccnc34)cc2)c1 showed an inhibition of 8.78%. Compound Cc1cc(NC(=O)Nc2ccc3sccc3c2)c2ccccc2n1 has an inhibition of 2.66%. Compound CCCCCCc1c(C)nc2cc(OC)ccc2c1O has an inhibition of 5.49%. O=C(NC1CCC(N2CCN(c3cccc(C(F)(F)F)c3)CC2)CC1)c1cc2ccccc2[nH]1 (stereo not given) gave an inhibition of 6.44%. Work on CCNc1cc(C(=O)N[C@@H](Cc2ccccc2)[C@H](O)CNC2CCC(C)(C)CC2)cc(N2CCCCS2(=O)=O)c1 yielded an inhibition of 1.73%. O=C(NCc1ccccc1)C1Cc2c([nH]c3ccc(Br)cc23)C2(CCN(Cc3ccccc3)CC2)N1 (stereo not given) gave an inhibition of 3.23%. Work on CCOc1ccc2nc(NC(=O)c3csnn3)sc2c1 yielded an inhibition of 3.55%. For COc1c(C2CCN(CCN3CCC(NC(=O)c4ccc(-c5ccc(C(F)(F)F)cc5)cc4)CC3)CC2)ccc2c1CCCC2, the inhibition was 1.26%. For N#CC(NC(=O)C=Cc1ccccc1)c1ccccc1 (stereo not given), the inhibition was -2.81%. In the case of N#Cc1ccc(N(CCOc2ccc(Cl)cc2)Cc2ccccc2C(F)(F)F)cc1C(F)(F)F, the inhibition is reported as -1.88%. With Nc1nc(N)c2c(ccc3c2ccn3CCCC(F)(F)F)n1 the inhibition was 20.3%. COc1cc2c(cc1OC)C(C(=O)Nc1cc(OC)c(OC)c(OC)c1)C(c1ccc(SC)cc1)N(C)C2=O (stereo not given) was tested, and the inhibition was 0.98%. For CCn1c(Sc2ccc([N+](=O)[O-])c(C#N)c2)nnc1-c1ccc(Cl)cc1, the inhibition was 7.38%. In the case of c1cc(CN2CCC(CCN3CCCCC3)CC2)cc(-c2cccc(-c3nc4ccccc4[nH]3)c2)c1, the inhibition is reported as 2.55%. O=C(NNC(=O)c1ccc(CCN2CCC(c3nc(COCC(F)(F)F)c(-c4ccc(F)cc4)o3)CC2)cc1)Nc1ccc(Oc2ccccc2)cc1 showed an inhibition of -0.56%. Work on CN(C)CCCNC(=O)c1ccccc1Sc1ccccc1C#N yielded an inhibition of 1.43%. With Cc1cc(C)c2ncc(C(=O)O)c(O)c2c1 the inhibition was 3.7%. Work on COc1ccc2nccc([C@@H](O)CN3CCC(NC(=O)/C=C/c4ccc5ccccc5n4)CC3)c2c1 yielded an inhibition of 13.2%. COc1cccc(C(=O)Nc2ccc(Oc3ccc(Cl)cc3)cc2)c1 gave an inhibition of -0.22%. Cc1cccc2nc(-c3ccc(-c4cccc(CNCc5ccccc5)c4)cc3)[nH]c12 showed an inhibition of 9.57%. With Cc1cc(CNCCCCCCNCc2cccc([N+](=O)[O-])c2)ccc1O the inhibition was 9.56%. For CCCCCCCCc1c(C)nc(C)c(Br)c1O, the inhibition was -0.72%. With CC(=O)Nc1ccc(COc2ccc(Nc3ccnc4cc(-c5ccccn5)ccc34)cc2)cc1 the inhibition was 1.28%. With Fc1ccc2[nH]c(-c3ccc(-c4ccc(CN5CCC(CCN6CCCCC6)CC5)cc4)cc3)nc2c1 the inhibition was 9.43%. For CCOc1ccc(-c2nonc2NC(=O)c2ccco2)cc1OCC, the inhibition was -0.52%. Work on Cc1cccc2nc(-c3cccc(-c4cccc(NC(=O)c5ccc(C(N)=O)cc5)c4)c3)[nH]c12 yielded an inhibition of 1.11%. With Cc1cccc2nc(-c3cccc(-c4ccc(NC(=O)CCc5c[nH]cn5)cc4)c3)[nH]c12 the inhibition was 9.49%. O=C(NC1CC1c1ccccc1)N(CCCn1ccnc1)Cc1csc(-c2ccc(CNCc3ccccc3)cc2)n1 (stereo not given) was tested, and the inhibition was 1%. COc1ccc(NS(=O)(=O)c2ccc(C(=O)Nc3ccc(C(F)(F)F)cc3)cc2)cc1N1CCN(CC2CC2)CC1 gave an inhibition of 0.6%. In the case of N#Cc1cccc(NC(=O)Nc2cccc(OC3CCN(Cc4ccccc4)CC3)c2)c1, the inhibition is reported as 0.59%. For Cc1ccc(/C=C2/SC(=Nc3ccccc3)NC2=O)c(C)c1, the inhibition was 12.1%. With O=C(Nc1ccc(-c2ccccc2)s1)N[C@H]1CCN(Cc2ccc(OCCCN3CCCCC3)cc2)C1 the inhibition was 1.34%. Work on FC(F)(F)c1cnc(Sc2nnc(-c3ccncc3)o2)c(Cl)c1 yielded an inhibition of -5.1%. COc1ccc(-c2c3c(=O)n(C)c(=O)n(C)c3c3nnc4ccccc4n23)cc1 was tested, and the inhibition was 1.06%. With CC(=O)Nc1nc(C(=O)Nc2cccc(-c3cccc(-c4nc5cc(F)ccc5[nH]4)c3)c2)cs1 the inhibition was 3.28%. For CCCNC[C@@H](O)[C@H](Cc1ccccc1)NC(=O)c1cc(NCC)cc(N2CCCC2=O)c1, the inhibition was 2.29%. In the case of CC(C)(C)c1ccc(CNC(=O)c2ccc(-c3nc4ccc(Cl)cc4[nH]3)cc2)cc1, the inhibition is reported as 1.77%. For COc1ccc2nccc([C@@H](O)CN3CCC(NCc4cc5ccccc5o4)CC3)c2c1, the inhibition was 15.3%. Compound COc1ccc(-c2cccc(NC(=O)c3cccc(Cl)c3)c2)cc1CNC(C)C has an inhibition of -0.57%. With CCCn1cc2c(ccc3nc(N)nc(N)c32)n1 the inhibition was 0.8%.
